Our source for the Potency values is PubChem BioAssay AID1347146 (National Center for Advancing Translational Sciences (NCATS), 2019).

Each structure is given as a SMILES string. Records with an inconclusive call do not appear. Entries that show only a call come without a potency. The source made the active and inactive calls. Calls come from the whole dose curve; as a rule, active = well fitted inhibition curve with a large enough effect; inconclusive = small, poorly fitted or top-dose-only effect; inactive = no such curve, though single readings can be large or run the other way.
Potency is the fitted concentration of half-maximal effect.

Sequence of Nicotinamide N-methyltransferase (Homo sapiens) (P40261 whole entry, looked up): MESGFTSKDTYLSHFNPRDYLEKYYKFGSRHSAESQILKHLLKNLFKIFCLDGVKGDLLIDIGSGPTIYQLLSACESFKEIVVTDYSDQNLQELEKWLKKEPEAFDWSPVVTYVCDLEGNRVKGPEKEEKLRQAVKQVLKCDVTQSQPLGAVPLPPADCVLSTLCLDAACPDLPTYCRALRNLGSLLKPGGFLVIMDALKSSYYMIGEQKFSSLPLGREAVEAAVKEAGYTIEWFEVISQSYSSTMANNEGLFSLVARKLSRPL

The assay concerns the target Nicotinamide N-methyltransferase (Homo sapiens) (UniProt P40261). Put plainly: qHTS Assay for Inhibitors of N-terminal methyltransferase 1 (NTMT1): NNMT MTaseGlo counterscreen assay. Conditions: NNMT enzyme, MTase-Glo luminescence counterscreen; series mostly up to 57.1 µM. In short, it runs like this:
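Luminescent MTase-Glo read-out of SAH from nicotinamide methylation: 1 µM nicotinamide, 100 µM SAM, 125 nM NNMT, 30 min RT after ~15 min compound preincubation. Values normalized to no-enzyme/DMSO controls, Hill-fitted.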
A general note: Quantitative high-throughput screening tests each substance at several concentrations.
As for `NC(Cc1c[nH]c2ccc(O)cc12)C(=O)O` (configuration not stated), the Potency entry is “inactive”.

Turning to `CNC(=O)c1cnn(-c2nc(N)c3ncn([C@@H]4O[C@H](CO)[C@@H](O)[C@H]4O)c3n2)c1`, the Potency entry was “inactive”.

As for `c1cc(CN2CCCCC2)cc(OCCCNc2nc3ccccc3s2)c1`, the Potency entry is “inactive”.

Turning to `CN(C)c1ccc(/C=C2\C(=O)Nc3ccccc32)cc1`, the Potency was 10 µM (active).

As to `Nc1ncnc2c1[nH]c(=S)n2C1OC(CO)C(O)C1O` (configuration not stated), the Potency entry is “inactive”.

As to `CCCCC#Cc1nc(NC)c2ncn([C@@H]3O[C@H](CO)[C@@H](O)[C@H]3O)c2n1`, the Potency entry was “inactive”.

For `CC(C)NC[C@@H](O)c1ccc(O)c(O)c1`, the Potency result was “inactive”.

On to `OCC1OC(n2cnc3c(NO)ncnc32)C(O)C1O` (configuration not stated), for which the Potency entry is “inactive”.

In the case of `CC(C)(C)c1ccc(S(=O)(=O)/C=C\C#N)cc1`, the Potency is 11.2 µM (active).

With `Clc1nccc2c1ccc1ccccc12`, the Potency entry was “inactive”.

As for `Cc1nn(-c2ccccc2)c(C)c1/C=N/N1CCN(Cc2ccccc2)CC1`, the Potency result is “inactive”.

For `NCCc1ccc(O)c(O)c1`, the Potency entry is “inactive”.

Take `O=c1cc(-c2ccccc2)oc2c(O)c(O)ccc12`: the Potency result was “inactive”.

For the compound `O=C1c2c(O)cc(O)cc2OC(c2ccc(O)c(O)c2)C1O` (configuration not stated), the Potency entry is “inactive”.

As for `OCCNc1ncnc2c1ncn2[C@@H]1O[C@@H](CO)[C@H](O)[C@@H]1O`, the Potency entry is “inactive”.

As for `C[C@](Cc1ccc(O)c(O)c1)(NN)C(=O)O`, the Potency entry is “inactive”.

On to `COc1cc(CNC(=O)CCCCCCC(C)C)ccc1O`, for which the Potency result is “inactive”.

`Oc1ccc2ccccc2c1SSc1c(O)ccc2ccccc12`: the Potency result is “inactive”.

Take `Cc1cc(C)c(/C=C2\C(=O)Nc3ccccc32)[nH]1`: the Potency result was “inactive”.

Turning to `CC(C)COCC(CN(Cc1ccccc1)c1ccccc1)N1CCCC1` (configuration not stated), the Potency result is “inactive”.

For `Cc1nnc(SCC2=C(C(=O)O)N3C(=O)[C@@H](NC(=O)Cn4cnnn4)[C@H]3SC2)s1`, the Potency entry was “inactive”.

Consider `Nc1nc(Cl)nc2c1ncn2[C@@H]1O[C@H](CO)[C@@H](O)[C@@H]1F`, for which the Potency entry is “inactive”.

Take `Nc1nc(=S)c2ncn([C@@H]3O[C@H](CO)[C@@H](O)[C@H]3O)c2[nH]1`: the Potency result is “inactive”.

Consider `N#C/C(=C\c1ccc(O)c(O)c1)C(=O)Nc1ccccc1`, for which the Potency entry was “inactive”.

Regarding `Nc1nc(Cl)nc2c1ncn2[C@@H]1O[C@H](COP(=O)(O)OP(=O)(O)OP(=O)(O)O)[C@@H](O)[C@H]1O`, the Potency result is “inactive”.

Consider `C/C(=C\CNc1ncnc2c1ncn2[C@@H]1O[C@H](CO)[C@@H](O)[C@H]1O)CO`, for which the Potency result was “inactive”.

As for `O=C(O)Cc1ccc(O)c(O)c1`, the Potency entry was “inactive”.

As for `CN(C)CCCN1c2ccccc2Sc2ccc(C(F)(F)F)cc21`, the Potency result is “inactive”.

For `O=C1Nc2ccc(I)cc2/C1=C/c1cc(Br)c(O)c(Br)c1`, the Potency was 25.1 µM (active).

On to `Oc1ccc(Cn2cc[nH]c2=S)cc1`, for which the Potency result was “inactive”.

With `Nc1ncnc2c1ncn2[C@@H]1O[C@H](COP(=O)(O)OP(=O)(O)OC[C@H]2OC(O)[C@H](O)[C@@H]2O)[C@@H](O)[C@H]1O` (some centres not stated), the Potency entry was “inactive”.

Regarding `Clc1ccc(N2CCN(Cc3c[nH]c4ncccc34)CC2)cc1`, the Potency entry is “inactive”.

With `COc1cc2c(NC3CCN(C(C)C)CC3)nc(N3CCCN(c4ccccc4)CC3)nc2cc1OCCCN1CCCC1`, the Potency result is “inactive”.

Turning to `COc1cc2c(NC3CCN(C)CC3)nc(N3CCCCC3)nc2cc1OCCCN(C)C`, the Potency result was “inactive”.

As to `C=CCN1CCc2c(cc(O)c(O)c2Cl)C(c2ccccc2)C1` (configuration not stated), the Potency entry was “inactive”.

In the case of `Cc1cccc(/C=C/c2ccccc2)n1`, the Potency entry is “inactive”.

As for `CCC(=O)c1ccc2c(c1)N(CCCN(C)C)c1ccccc1S2`, the Potency entry was “inactive”.
